In the supplement of paper PMC11732987, “Enantioselective OTUD7B fragment discovery through chemoproteomics screening and high-throughput optimisation” (Communications Chemistry, 2025):

Key:
Assay in all cases: log2 ratio of Biotin-Ahx-Ub-VS probe labelling (fragment/DMSO); higher = less target engagement (more negative = stronger competition), active = hit call of the paper (q ≤ 0.05, log2 ratio ≤ -1)
Details in all cases: compound concentration: 200 uM; treatment time: 3 h
USP42 = biological target: T1, USP42 (UniProt Q9H9J4)
T1 sequence (whole entry): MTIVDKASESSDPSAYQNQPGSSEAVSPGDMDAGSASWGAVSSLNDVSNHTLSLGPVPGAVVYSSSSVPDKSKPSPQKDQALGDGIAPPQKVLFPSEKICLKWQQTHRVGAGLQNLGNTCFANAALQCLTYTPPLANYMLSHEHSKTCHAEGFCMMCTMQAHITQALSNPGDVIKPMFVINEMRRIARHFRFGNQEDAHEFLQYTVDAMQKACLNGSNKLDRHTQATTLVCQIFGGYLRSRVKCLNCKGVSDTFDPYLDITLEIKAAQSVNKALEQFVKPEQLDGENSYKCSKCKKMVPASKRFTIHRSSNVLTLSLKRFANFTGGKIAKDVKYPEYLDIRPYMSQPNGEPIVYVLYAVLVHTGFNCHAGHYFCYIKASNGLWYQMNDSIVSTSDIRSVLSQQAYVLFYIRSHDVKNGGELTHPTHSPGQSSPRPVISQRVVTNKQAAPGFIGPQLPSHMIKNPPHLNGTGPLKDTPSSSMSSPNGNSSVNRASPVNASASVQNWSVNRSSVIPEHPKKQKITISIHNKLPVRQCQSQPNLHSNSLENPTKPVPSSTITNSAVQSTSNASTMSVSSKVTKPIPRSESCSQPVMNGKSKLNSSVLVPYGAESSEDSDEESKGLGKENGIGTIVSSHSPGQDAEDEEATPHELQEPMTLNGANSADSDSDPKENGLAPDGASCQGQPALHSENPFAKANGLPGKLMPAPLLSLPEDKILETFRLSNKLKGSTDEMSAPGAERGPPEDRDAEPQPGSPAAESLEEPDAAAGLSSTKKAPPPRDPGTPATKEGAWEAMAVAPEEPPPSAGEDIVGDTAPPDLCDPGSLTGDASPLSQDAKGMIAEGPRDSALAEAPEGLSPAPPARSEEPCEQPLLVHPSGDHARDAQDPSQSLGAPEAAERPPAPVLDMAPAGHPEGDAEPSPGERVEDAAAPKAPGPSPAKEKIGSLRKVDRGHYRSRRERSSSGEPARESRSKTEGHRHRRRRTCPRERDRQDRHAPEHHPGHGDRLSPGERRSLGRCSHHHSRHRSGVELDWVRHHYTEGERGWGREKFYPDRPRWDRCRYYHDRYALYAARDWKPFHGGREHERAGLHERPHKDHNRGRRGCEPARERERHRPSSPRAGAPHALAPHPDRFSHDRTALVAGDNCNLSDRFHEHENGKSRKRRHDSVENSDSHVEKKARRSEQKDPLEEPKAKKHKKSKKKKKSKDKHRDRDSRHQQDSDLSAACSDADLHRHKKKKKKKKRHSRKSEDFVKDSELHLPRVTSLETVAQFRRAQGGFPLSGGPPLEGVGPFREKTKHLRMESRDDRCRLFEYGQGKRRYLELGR
In short: (§1)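 Triplicate samples of HEK293T lysate, 495 µg each, received fragment at 200 µM or vehicle for 3 h, followed by Biotin-Ahx-Ub-VS (0.5 µM final) for 1 h. After NeutrAvidin enrichment of labelled DUBs and LysC/trypsin digestion, peptides were run by diaPASEF LC-MS/MS. The values are average log2 fragment/vehicle ratios from global-median-normalised Spectronaut label-free quantities, tested by unpaired t-test on proteins having ≥2 unique peptides.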

USP46 = USP46 (UniProt P62068)
Sequence of USP46 (P62068 whole entry): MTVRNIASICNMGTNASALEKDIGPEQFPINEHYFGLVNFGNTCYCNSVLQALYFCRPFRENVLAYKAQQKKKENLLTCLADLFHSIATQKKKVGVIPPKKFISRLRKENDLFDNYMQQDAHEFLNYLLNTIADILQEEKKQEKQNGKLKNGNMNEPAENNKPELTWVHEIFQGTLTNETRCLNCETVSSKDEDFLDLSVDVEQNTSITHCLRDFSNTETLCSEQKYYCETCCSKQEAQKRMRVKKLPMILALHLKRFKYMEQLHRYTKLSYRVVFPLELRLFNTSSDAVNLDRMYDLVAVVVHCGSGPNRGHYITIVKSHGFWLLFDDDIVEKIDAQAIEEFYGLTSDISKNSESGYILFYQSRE
In short: as §1

USP47 = biological target: T2, USP47 (UniProt Q96K76)
T2 sequence (whole entry): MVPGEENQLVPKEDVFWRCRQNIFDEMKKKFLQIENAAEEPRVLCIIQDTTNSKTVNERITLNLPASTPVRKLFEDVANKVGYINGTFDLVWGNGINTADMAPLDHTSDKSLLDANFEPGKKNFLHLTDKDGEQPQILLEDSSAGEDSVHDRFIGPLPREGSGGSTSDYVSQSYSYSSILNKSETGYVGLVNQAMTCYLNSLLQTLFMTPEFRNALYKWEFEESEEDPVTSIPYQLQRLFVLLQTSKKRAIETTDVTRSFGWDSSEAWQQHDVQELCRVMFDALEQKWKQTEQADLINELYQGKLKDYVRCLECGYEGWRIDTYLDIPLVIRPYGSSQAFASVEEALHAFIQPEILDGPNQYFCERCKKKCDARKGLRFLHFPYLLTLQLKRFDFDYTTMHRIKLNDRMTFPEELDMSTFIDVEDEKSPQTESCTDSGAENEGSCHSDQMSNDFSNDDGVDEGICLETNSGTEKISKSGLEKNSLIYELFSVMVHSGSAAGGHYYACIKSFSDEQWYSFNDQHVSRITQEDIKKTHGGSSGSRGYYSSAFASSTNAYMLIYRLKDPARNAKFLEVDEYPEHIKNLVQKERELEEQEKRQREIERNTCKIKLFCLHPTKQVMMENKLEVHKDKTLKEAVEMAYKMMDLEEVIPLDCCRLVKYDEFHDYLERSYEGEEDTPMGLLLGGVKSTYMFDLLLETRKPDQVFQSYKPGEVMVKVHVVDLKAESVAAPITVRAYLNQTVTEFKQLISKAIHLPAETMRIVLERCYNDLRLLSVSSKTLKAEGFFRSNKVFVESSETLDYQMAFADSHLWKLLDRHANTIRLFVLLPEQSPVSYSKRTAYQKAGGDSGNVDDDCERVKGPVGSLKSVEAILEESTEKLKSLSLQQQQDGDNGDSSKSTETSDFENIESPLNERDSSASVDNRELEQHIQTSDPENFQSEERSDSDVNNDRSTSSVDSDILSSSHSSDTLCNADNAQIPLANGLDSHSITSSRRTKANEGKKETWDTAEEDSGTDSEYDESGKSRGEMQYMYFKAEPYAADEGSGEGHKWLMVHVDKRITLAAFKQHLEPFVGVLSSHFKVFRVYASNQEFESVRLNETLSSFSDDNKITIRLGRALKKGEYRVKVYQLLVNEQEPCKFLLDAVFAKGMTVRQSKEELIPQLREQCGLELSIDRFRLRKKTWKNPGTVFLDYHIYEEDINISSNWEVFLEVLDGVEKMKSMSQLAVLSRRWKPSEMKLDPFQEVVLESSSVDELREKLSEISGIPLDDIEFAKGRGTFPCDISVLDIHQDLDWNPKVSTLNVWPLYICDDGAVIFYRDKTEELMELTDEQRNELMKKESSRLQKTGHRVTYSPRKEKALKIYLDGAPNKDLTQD
In short: as §1

USP48 = biological target: T3, USP48 (UniProt Q86UV5)
T3 sequence (whole entry): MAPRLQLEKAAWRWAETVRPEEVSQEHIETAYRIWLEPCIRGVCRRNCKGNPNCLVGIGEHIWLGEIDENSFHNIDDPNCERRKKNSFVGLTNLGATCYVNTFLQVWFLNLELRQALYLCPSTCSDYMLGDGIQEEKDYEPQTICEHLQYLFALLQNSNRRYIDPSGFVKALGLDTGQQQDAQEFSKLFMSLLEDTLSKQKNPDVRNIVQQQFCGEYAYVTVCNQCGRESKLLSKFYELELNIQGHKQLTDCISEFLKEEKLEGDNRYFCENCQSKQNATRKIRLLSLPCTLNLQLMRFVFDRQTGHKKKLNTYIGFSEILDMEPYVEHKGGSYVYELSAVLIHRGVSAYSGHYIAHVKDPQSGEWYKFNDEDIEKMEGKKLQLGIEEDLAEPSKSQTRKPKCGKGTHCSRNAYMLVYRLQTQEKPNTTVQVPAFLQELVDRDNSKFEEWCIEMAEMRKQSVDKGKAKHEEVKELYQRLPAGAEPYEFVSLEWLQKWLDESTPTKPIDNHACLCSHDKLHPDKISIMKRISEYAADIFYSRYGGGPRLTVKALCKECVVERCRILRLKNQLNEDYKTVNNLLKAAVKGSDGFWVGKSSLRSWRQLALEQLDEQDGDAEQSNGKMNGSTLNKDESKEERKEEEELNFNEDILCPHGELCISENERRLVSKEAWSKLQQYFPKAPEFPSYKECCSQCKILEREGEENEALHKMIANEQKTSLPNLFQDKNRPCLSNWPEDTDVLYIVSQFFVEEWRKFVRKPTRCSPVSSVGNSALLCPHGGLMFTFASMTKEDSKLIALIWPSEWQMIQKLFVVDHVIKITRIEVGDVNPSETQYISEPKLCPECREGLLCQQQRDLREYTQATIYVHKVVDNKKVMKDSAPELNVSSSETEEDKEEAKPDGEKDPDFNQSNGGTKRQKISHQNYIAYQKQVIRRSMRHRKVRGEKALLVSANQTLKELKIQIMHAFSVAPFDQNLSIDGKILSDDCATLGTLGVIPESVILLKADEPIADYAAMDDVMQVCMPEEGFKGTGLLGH
In short: as §1

USP5 = biological target: T4, USP5 (UniProt P45974)
T4 sequence (whole entry): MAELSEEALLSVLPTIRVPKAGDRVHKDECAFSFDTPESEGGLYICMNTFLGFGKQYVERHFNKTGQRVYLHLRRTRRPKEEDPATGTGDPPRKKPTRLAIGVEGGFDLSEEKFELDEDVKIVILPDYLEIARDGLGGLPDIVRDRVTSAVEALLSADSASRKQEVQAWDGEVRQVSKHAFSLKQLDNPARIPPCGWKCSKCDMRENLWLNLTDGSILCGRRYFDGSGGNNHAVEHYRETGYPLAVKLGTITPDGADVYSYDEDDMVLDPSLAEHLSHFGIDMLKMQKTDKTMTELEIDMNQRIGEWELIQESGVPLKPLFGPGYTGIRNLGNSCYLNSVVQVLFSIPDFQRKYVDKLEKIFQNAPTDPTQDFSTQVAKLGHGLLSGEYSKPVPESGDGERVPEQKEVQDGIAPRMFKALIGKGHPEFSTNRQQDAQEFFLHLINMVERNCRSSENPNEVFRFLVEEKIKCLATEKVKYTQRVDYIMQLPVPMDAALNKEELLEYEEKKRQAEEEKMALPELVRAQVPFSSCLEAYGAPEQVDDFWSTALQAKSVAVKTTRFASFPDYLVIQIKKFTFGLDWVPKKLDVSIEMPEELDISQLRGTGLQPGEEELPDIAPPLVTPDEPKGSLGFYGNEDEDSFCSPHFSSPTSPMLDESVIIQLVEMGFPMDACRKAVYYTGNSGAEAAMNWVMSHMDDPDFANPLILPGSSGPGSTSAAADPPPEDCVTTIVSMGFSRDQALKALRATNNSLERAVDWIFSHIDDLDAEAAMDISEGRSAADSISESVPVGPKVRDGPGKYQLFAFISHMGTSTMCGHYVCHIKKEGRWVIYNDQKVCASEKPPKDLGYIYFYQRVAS
In short: as §1

USP54 = USP54 (UniProt Q70EL1)
In short: as §1

USP7 = USP7 (UniProt Q93009)
Sequence of USP7 (Q93009 whole entry, looked up): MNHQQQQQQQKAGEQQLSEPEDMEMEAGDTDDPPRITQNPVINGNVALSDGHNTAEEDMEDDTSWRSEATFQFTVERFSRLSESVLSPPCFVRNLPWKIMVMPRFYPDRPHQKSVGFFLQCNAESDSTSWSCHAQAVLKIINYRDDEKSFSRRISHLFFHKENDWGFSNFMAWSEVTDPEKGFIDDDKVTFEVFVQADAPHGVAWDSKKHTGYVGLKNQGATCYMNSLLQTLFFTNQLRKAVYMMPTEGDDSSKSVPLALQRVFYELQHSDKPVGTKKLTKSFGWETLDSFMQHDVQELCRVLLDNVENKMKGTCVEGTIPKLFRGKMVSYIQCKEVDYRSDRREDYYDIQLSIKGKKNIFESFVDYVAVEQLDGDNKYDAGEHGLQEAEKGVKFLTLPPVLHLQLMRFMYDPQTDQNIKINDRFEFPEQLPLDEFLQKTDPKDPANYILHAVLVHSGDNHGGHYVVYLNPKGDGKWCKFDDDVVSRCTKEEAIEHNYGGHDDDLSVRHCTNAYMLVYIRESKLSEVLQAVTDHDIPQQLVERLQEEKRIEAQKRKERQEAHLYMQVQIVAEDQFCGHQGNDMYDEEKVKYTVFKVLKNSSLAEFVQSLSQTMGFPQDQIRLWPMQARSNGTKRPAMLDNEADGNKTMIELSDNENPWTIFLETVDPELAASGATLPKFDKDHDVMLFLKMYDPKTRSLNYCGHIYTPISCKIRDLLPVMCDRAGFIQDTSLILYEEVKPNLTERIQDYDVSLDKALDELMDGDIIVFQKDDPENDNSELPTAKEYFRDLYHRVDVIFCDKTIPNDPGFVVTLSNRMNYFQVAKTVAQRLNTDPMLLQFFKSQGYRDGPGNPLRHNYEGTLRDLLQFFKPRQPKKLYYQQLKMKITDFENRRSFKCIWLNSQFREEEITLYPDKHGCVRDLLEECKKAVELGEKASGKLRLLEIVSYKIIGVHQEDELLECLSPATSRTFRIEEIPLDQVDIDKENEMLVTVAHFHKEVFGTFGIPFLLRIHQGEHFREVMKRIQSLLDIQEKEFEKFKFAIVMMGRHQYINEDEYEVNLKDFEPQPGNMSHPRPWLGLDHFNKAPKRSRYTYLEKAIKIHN
In short: as §1

USP8 = biological target: T5, USP8 (UniProt P40818)
T5 sequence (whole entry): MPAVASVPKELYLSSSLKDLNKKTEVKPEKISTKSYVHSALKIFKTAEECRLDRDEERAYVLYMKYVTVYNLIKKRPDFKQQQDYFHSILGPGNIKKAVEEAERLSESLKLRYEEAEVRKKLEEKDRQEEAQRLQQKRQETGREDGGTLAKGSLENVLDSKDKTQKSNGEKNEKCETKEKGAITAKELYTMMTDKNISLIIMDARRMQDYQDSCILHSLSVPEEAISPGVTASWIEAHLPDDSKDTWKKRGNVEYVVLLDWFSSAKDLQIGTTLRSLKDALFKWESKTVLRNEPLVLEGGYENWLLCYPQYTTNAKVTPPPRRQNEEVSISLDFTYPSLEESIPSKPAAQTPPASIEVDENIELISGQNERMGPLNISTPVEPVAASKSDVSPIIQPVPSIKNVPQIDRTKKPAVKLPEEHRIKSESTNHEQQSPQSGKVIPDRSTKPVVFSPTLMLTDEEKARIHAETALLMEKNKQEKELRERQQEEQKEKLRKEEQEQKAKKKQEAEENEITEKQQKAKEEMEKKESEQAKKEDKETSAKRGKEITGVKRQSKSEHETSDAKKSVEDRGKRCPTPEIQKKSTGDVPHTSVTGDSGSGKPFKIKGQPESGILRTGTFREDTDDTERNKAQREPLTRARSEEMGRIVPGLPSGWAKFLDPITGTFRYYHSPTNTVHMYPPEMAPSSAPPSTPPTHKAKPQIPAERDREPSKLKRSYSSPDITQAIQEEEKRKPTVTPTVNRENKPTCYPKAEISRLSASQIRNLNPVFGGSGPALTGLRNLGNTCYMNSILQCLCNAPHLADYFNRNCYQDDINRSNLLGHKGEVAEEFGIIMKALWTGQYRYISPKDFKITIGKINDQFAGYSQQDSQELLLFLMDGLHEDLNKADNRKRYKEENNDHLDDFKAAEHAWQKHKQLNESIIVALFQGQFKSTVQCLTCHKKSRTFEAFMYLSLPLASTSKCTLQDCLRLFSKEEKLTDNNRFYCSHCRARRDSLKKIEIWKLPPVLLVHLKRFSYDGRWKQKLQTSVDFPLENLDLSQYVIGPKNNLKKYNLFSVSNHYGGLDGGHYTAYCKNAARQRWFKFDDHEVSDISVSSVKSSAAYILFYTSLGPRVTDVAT
In short: as §1

USP9X = USP9X (UniProt Q93008)
Sequence of USP9X (Q93008 whole entry): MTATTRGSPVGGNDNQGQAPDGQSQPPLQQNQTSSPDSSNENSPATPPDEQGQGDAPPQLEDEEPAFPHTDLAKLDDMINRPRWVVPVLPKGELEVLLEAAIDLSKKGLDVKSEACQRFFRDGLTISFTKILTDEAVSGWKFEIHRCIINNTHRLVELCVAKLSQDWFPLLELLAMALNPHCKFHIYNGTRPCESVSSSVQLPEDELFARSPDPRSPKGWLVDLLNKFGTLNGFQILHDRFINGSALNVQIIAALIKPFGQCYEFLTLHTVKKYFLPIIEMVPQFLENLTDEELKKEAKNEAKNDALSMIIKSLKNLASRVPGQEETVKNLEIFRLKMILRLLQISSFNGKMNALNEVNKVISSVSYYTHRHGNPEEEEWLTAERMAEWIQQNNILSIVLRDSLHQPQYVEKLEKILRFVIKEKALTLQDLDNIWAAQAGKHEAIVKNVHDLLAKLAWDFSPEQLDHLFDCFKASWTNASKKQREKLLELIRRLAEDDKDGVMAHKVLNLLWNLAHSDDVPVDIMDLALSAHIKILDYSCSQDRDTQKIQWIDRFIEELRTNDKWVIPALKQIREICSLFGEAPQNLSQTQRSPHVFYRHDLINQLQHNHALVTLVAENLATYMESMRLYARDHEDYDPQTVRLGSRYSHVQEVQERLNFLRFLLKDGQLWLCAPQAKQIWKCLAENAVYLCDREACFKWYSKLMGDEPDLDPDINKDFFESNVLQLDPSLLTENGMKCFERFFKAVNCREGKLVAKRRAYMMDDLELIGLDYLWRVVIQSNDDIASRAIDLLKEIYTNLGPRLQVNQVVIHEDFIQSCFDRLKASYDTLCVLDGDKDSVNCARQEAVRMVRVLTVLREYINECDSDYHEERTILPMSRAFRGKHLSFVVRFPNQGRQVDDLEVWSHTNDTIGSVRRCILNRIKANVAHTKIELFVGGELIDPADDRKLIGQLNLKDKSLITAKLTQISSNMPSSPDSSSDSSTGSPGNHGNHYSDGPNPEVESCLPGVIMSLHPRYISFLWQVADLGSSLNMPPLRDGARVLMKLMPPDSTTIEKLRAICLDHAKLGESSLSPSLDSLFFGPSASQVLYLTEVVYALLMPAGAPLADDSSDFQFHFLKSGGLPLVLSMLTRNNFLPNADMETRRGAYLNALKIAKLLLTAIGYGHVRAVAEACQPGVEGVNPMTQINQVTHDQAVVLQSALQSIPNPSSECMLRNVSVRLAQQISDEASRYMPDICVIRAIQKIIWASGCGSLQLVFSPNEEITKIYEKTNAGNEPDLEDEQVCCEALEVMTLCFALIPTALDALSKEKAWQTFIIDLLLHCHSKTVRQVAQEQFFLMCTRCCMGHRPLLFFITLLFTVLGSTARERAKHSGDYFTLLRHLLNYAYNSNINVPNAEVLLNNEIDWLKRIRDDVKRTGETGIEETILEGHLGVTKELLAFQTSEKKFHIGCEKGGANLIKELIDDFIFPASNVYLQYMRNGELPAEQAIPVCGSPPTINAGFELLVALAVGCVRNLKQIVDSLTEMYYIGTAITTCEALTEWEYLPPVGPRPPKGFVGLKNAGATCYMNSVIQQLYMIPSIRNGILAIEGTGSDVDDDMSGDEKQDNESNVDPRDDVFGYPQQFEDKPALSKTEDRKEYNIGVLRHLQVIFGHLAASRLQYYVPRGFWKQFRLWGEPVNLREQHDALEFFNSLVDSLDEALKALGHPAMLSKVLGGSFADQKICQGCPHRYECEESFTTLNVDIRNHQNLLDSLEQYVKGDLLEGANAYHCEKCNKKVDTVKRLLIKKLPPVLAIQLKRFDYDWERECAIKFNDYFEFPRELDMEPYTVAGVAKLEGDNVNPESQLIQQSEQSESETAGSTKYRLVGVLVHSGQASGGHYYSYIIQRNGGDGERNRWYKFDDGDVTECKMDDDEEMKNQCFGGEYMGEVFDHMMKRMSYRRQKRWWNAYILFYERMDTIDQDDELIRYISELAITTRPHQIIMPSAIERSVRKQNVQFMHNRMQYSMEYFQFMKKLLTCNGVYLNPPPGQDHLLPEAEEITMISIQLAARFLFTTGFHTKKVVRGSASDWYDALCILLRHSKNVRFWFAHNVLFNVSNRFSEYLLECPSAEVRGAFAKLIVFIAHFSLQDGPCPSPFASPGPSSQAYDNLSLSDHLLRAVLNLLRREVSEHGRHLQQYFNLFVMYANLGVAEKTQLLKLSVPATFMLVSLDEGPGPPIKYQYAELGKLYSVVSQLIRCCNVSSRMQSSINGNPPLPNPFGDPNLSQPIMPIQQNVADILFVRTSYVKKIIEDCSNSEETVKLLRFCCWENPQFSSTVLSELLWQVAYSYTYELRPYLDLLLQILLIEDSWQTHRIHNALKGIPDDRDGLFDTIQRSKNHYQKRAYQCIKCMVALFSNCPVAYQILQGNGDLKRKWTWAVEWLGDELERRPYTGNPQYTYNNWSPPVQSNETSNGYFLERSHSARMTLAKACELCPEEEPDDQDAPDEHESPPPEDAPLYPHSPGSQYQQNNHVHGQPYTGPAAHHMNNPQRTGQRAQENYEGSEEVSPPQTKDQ
In short: as §1

UniProt O00487 = biological target: UniProt O00487
Sequence of UniProt O00487 (O00487 whole entry): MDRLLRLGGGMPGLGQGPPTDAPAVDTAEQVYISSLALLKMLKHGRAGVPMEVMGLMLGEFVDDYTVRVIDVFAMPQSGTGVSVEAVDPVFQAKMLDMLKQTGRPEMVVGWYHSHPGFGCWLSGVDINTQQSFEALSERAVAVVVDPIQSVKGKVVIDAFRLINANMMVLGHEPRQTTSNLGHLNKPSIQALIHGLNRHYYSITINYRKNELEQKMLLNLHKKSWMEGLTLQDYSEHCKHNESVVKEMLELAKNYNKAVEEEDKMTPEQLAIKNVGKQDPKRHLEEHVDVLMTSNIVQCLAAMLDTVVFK
In short: as §1

Measured: log2 ratio of Biotin-Ahx-Ub-VS probe labelling

Cc1ncsc1CCNC(=O)CCl
inactive: USP42 0.0552 | USP46 0.359 | USP47 0.687 | USP48 0.00776 | USP5 0.325 | USP54 0.227 | USP7 0.0797 | USP8 0.298 | USP9X -0.0257 | UniProt O00487 0.339
